Bioassay records from PubChem.
RORg inh = qHTS for inhibitors of ROR gamma transcriptional activity | Nuclear receptor ROR-gamma (Mus musculus), P51450 | Drosophila S2 Gal4-RORgamma UAS-luciferase reporter, 20 h | Potency, µM (titrated, usually from 53.6 µM), usual class: inhibitors | actives 5.4% (n = 310,000) | AID 2551, 2010; note: nearly all actives have a fitted effect of over 60% in size
Target sequence (P51450 whole entry, looked up, the tested form may be a part): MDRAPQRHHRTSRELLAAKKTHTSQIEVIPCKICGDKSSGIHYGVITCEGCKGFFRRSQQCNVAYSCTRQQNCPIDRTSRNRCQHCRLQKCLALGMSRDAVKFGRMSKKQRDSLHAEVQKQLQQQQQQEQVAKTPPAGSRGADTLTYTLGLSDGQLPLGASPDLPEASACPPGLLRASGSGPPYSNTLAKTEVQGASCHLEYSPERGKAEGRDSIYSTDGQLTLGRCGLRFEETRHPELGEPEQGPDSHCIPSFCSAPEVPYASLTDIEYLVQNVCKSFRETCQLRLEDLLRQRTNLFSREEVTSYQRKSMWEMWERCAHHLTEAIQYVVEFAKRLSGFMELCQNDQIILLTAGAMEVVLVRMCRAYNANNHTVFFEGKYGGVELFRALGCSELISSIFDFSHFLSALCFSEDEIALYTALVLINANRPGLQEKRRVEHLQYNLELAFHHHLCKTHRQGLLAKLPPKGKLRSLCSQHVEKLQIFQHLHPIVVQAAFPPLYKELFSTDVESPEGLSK
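Drosophila S2 cells stably expressing Gal4-DBD/mouse RORγ fusion under metallothionein promoter plus UAS-luciferase; compound 1 h, then 700 uM CuSO4 induction for 20 h at ambient temperature; inhibition read as reduced luminescence.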
SW480 rerep = A quantitative high throughput screen for small molecules that induce DNA re-replication in SW480 colon adenocarcinoma cells. SW480 DNA re-replication, Hoechst DNA content imaging, 48 h. Potency, µM (top dose mostly 46.1 µM), hits mostly activators. actives 1.8% (n = 340,000). AID 624297, 2012; note: nearly all actives have a fitted effect of over 55% in size
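DNA re-replication was detected as more nuclei of elevated Hoechst intensity after 48 hr exposure to compound (23 nL pinned per well of 250 cells).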
ELG1 DNA repair = qHTS screen for small molecules that inhibit ELG1-dependent DNA repair in human embryonic kidney (HEK293T) cells expressing luciferase-tagged ELG1 | HEK293T ELG1-luciferase reporter, luminescence, 16 h; DNA damage induced by 5-fluorouridine | Potency, µM (titrated, usually from 46.1 µM), actives largely listed as inhibitors | actives 2.3% (n = 330,000); note: nearly all actives have a fitted effect of over 55% in size
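DMSO vehicle served as the neutral condition. Each well held 2,000 cells given 5-fluorouridine plus compound; after 16 hr at 37 °C/5% CO2, ONE-Glo was added and luciferase measured 30 min later.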
Gal4-VP16 FLuc = VP16 counterscreen qHTS for inhibitors of ROR gamma transcriptional activity | Drosophila S2 Gal4-VP16 UAS-luciferase, luminescence, 20 h | Potency, µM (top dose mostly 53.6 µM), hits mostly inhibitors | actives 3.5% (n = 310,000);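 note: Gal4-VP16 expression switched on by copper sulfate through the metallothionein promoter; nearly all actives have a fitted effect of over 50% in size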
MCF10A rerep = A quantitative high throughput screen for small molecules that induce DNA re-replication in MCF 10a normal breast cells. Potency, µM (series often up to 46.1 µM), usual class: activators. actives 2.9% (n = 350,000). MCF 10A DNA re-replication, Hoechst nuclear intensity, 48 h; note: nearly all actives have a fitted effect of over 50% in size
Each line names hits and unclear results; the compound was inactive in the other large screens. An excerpt weighted towards active compounds, which were near 10% of everything screened. Calls come from the whole dose curve; as a rule, active = well fitted curve in the direction sought with a large enough effect; inconclusive = small, poorly fitted or top-dose-only effect, or another doubt; inactive = no such curve, though single readings can be large; an effect the other way counts as inactive or inconclusive.

N#CC(C(=O)C1CCCCC1)c1nc2ccccc2[nH]1 (stereo not given)	RORg inh 3.5µM, SW480 rerep inconclusive, Gal4-VP16 FLuc 7.9µM, MCF10A rerep inconclusive
CC12CCC(=O)N1C(C(=O)Nc1nc3c(F)cc(F)cc3s1)CS2 (stereo not given)	Gal4-VP16 FLuc 3.5µM, MCF10A rerep inconclusive
O=C(c1ccc(-c2cccc(Cl)c2)o1)N1CCN(c2ccc([N+](=O)[O-])cc2)CC1	ELG1 DNA repair inconclusive
CSCCCc1cn([C@@H](CO)C(=O)NCCCCCCCCCCC(=O)N2CCNCC2)nn1	none (no result: RORg inh, Gal4-VP16 FLuc)
COC(=O)c1ccc(COc2ccc(C)cc2[N+](=O)[O-])o1	ELG1 DNA repair inconclusive, Gal4-VP16 FLuc inconclusive, MCF10A rerep 1.8µM
COc1ccc(-c2nc3ccccc3nc2-c2ccc(OC)c(OC)c2)cc1OC	RORg inh inconclusive
C=CCNC(=S)NNC(=O)COc1ccc(Br)cc1	RORg inh 5µM, ELG1 DNA repair inconclusive, Gal4-VP16 FLuc 3.5µM
Cc1ccc(/C=C/C(=O)Nc2nc3ccccc3[nH]2)cc1	RORg inh 5.6µM, ELG1 DNA repair inconclusive, Gal4-VP16 FLuc inconclusive
COc1cc(/C=N/n2c(-c3ccccc3)n[nH]c2=S)ccc1O	ELG1 DNA repair inconclusive
O=S(=O)(CCOc1ccccc1)c1nc2ccccc2[nH]1	RORg inh inconclusive, ELG1 DNA repair inconclusive, MCF10A rerep 5.8µM
Cc1ccccc1NC(=O)c1nnn(-c2ccc3c(c2)OCCO3)c1N	RORg inh 0.63µM, ELG1 DNA repair inconclusive, Gal4-VP16 FLuc inconclusive
CCCCC[C@H](O)/C=C/[C@@H]1[C@@H](C/C=C\CCCC(=O)O)[C@@H](O)C[C@@H]1O	none (no result: SW480 rerep, ELG1 DNA repair, MCF10A rerep)
COc1ccccc1Nc1nccc(N(C)C)c1C#N	none
CCOC(=O)C1=C(COC(=O)CCc2ccc(F)cc2)NC(=O)NC1C (stereo not given)	none (no result: RORg inh, Gal4-VP16 FLuc)
Nc1nc(CN2CCN(c3cccc(Cl)c3)CC2)nc(N2CCCc3ccccc32)n1	MCF10A rerep inconclusive
Cc1cc(Nc2ccccc2)c2c([N+](=O)[O-])ccc(C)c2n1	RORg inh inconclusive, Gal4-VP16 FLuc 35µM
Cc1ccc(OCC(=O)Nc2cccnc2Cl)cc1C	ELG1 DNA repair inconclusive
O=C(/C=C/c1ccc(O)cc1)c1ccc(NC2=C(N3CCCCC3)C(=O)c3ccccc3C2=O)cc1	RORg inh 0.32µM, SW480 rerep inconclusive, Gal4-VP16 FLuc inconclusive, MCF10A rerep 6.5µM
O=C(Nc1ccccc1C(=O)NC1CC1)c1ccc([N+](=O)[O-])o1	SW480 rerep 6.5µM, ELG1 DNA repair inconclusive, MCF10A rerep 16µM (no result: RORg inh, Gal4-VP16 FLuc)
O=S(=O)(Nc1ccc(O)c(Sc2nc3ccccc3s2)c1)c1cccc2ccccc12	RORg inh inconclusive, ELG1 DNA repair inconclusive, Gal4-VP16 FLuc 7.9µM, MCF10A rerep inconclusive
COc1cc(CNCCN2CCOCC2)ccc1OCc1c(Cl)cccc1Cl	SW480 rerep inconclusive, MCF10A rerep inconclusive
COc1ccc(C(=O)Nc2ccc(N3CCCC3)cc2)cc1OC	RORg inh inconclusive, ELG1 DNA repair inconclusive, MCF10A rerep inconclusive
C/C(CC(=O)Nc1ccc(Cl)cc1Cl)=N\NC(=O)c1ccncc1	RORg inh inconclusive, ELG1 DNA repair inconclusive, Gal4-VP16 FLuc 17.8µM, MCF10A rerep inconclusive
CCN(CC)CCCN(C(=O)c1cccs1)c1nc(-c2ccc(OC)cc2)cs1	SW480 rerep 18µM, MCF10A rerep inconclusive
O=C1CCc2cc(S(=O)(=O)NC(Cc3ccccc3)C(=O)NCC3CCCO3)ccc2N1 (stereo not given)	RORg inh 7.94µM
C[C@H](NC(=O)c1[nH]cnc1C(=O)Nc1ccc(CNC(=O)OC(C)(C)C)cc1)C(=O)OC(C)(C)C	RORg inh 8.9µM, SW480 rerep inconclusive, ELG1 DNA repair 16µM, Gal4-VP16 FLuc inconclusive, MCF10A rerep inconclusive
COc1ccc(C(=O)Nc2ccccn2)cc1	none
O=C(/C=C/C(=O)N1CCc2ccccc2C1)N1CCc2ccccc2C1	RORg inh inconclusive, Gal4-VP16 FLuc 20µM
CCCOc1ccc(C(=O)CCC(=O)OCC(=O)N(CC)c2c(N)n(Cc3ccccc3)c(=O)[nH]c2=O)cc1	none (no result: RORg inh, ELG1 DNA repair, Gal4-VP16 FLuc)
Nc1ncnc2c1ncn2[C@@H]1O[C@H](CN=C2NS(=O)(=O)c3ccccc32)[C@@H](O)[C@H]1O	none (no result: RORg inh, Gal4-VP16 FLuc)
C#CCn1c(=O)c2c(nc(/C=C/c3cccc(OC)c3)n2C)n(CCCOP(=O)(O)O)c1=O	none (no result: SW480 rerep, ELG1 DNA repair, MCF10A rerep)
Cc1cc(Cl)ccc1NC(=O)CCC(=O)N/N=C/c1cc([N+](=O)[O-])ccc1O	RORg inh inconclusive, ELG1 DNA repair 7.3µM
c1ccc(CCSc2nccn2-c2ccccc2)cc1	RORg inh 10µM, ELG1 DNA repair inconclusive
CC(C)(C)OC(=O)C[C@H]1C/C=C\C[C@@H](CC(=O)NCCO)C(=O)N[C@H](Cc2ccccc2)COC1=O	none (no result: RORg inh, Gal4-VP16 FLuc)
N=c1c(C(=O)NC2CCCC2)cc2c(=O)n3ccccc3nc2n1CCCN1CCOCC1	SW480 rerep inconclusive, MCF10A rerep inconclusive
COC(=O)c1ccc(NC(=S)NC(=O)c2cc(-c3ccccc3)nc3ccccc23)cc1	RORg inh 0.45µM, ELG1 DNA repair inconclusive, Gal4-VP16 FLuc 2µM
O=C(CC(SCCO)c1ccc([N+](=O)[O-])cc1)c1ccco1 (stereo not given)	ELG1 DNA repair inconclusive, Gal4-VP16 FLuc inconclusive
O=C1/C(=N\S(=O)(=O)c2cccs2)C([n+]2ccc(CCCc3ccccc3)cc2)=C([O-])c2ccccc21	SW480 rerep inconclusive, ELG1 DNA repair 13µM, Gal4-VP16 FLuc inconclusive
CC(NC(=O)CS(=O)(=O)c1ccccc1)c1ccccc1 (stereo not given)	none
CSCCNC(=O)Nc1c(-c2c(Cl)cccc2Cl)noc1C	none
COc1cccc(C(=O)Nc2ccc(C)cc2)c1	RORg inh inconclusive, ELG1 DNA repair inconclusive, Gal4-VP16 FLuc inconclusive
Cc1cccc(C)c1OC(=O)CN1C(=O)c2ccccc2C1=O	none
COc1cc(/C=C/C(=O)OCC(=O)N2CCN(S(=O)(=O)c3ccc(C)cc3C)CC2)ccc1OC(F)F	none (no result: RORg inh, ELG1 DNA repair, Gal4-VP16 FLuc)
CCc1cc(C(=O)NC2CCCN(Cc3ccccc3F)C2)n(C)n1 (stereo not given)	RORg inh inconclusive, SW480 rerep 2.1µM, ELG1 DNA repair inconclusive, Gal4-VP16 FLuc inconclusive
Cc1ccc(-n2c(-c3cn(C)nc3C)n[nH]c2=S)cc1	RORg inh 10µM (no result: SW480 rerep, MCF10A rerep)
O=C(NCC1CCCO1)c1ccc2c(c1)S(=O)(=O)c1ccccc1C2=O (stereo not given)	none (no result: RORg inh, ELG1 DNA repair, Gal4-VP16 FLuc)
Cc1ccc(NC(=O)c2c(-c3c(F)cccc3Cl)noc2C)cc1F	RORg inh inconclusive, ELG1 DNA repair inconclusive, MCF10A rerep inconclusive
COc1ccc(-c2nnc(SCc3csc(N)n3)n2C)cc1	ELG1 DNA repair inconclusive
CC(=O)Oc1ccc(C23c4ccccc4C2(OC(C)=O)c2cc(OC(C)=O)ccc23)cc1 (stereo not given)	SW480 rerep 18µM, MCF10A rerep 5.2µM (no result: RORg inh, ELG1 DNA repair, Gal4-VP16 FLuc)
Cc1ccc(C)c(NC(=S)NCCc2ccc(F)cc2)c1	RORg inh 2.5µM, SW480 rerep inconclusive, Gal4-VP16 FLuc 3.2µM, MCF10A rerep inconclusive
COc1ccc(/C=C2\CCC(C3CCCC3)C2=O)c(OC)c1 (stereo not given)	ELG1 DNA repair inconclusive
CCc1ccccc1NC(=O)c1ccc(CN2CCC(Cc3ccccc3)CC2)cc1	SW480 rerep inconclusive, MCF10A rerep inconclusive
COC(=O)C(CC(C)C)N(Cc1cc(OC)cc(OC)c1)S(=O)(=O)c1ccccc1Br (stereo not given)	SW480 rerep 21µM, ELG1 DNA repair inconclusive (no result: RORg inh, Gal4-VP16 FLuc)
O=S(=O)(NC(=NCc1ccccc1)c1ccc(F)cc1)c1ccc(Cl)cc1	MCF10A rerep 0.73µM
O=C(O)c1cnc(-c2ccccc2)nc1C(F)(F)F	none
COc1ccc(N2CCN(C(c3ccc4ncccc4c3)c3nnnn3C(C)C)CC2)cc1 (stereo not given)	ELG1 DNA repair inconclusive
